Laboratory results taken from PubChem BioAssay (Tox21).
Records with an inconclusive call do not appear. A call without a number means that no potency is given here. Unmarked numbers belong to inactive results. Active and inactive are the calls of the source. Unless noted, the call rests on the fitted dose curve; in most records, active means well fitted curve in the direction sought with a large enough effect in the repeat runs; inconclusive means weak or mixed curves; inactive means no such curve, though single readings can be large; an effect the other way counts as inactive or inconclusive.

Tests used:
[1] = qHTS assay to identify small molecule agonists of the peroxisome proliferator-activated receptor delta (PPARd) signaling pathway - cell viability counter screen (AID 743211); further: nearly all actives have a fitted effect of over 55% in size
Method in brief: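 Viability of GeneBLAzer PPARd UAS-bla HEK293H cells was assessed after 17 h compound incubation at 37C, using CellTiter-Glo reagent added after the reporter read and luminescence recorded 30 min later.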

[2] = target: Peroxisome proliferator-activated receptor delta (Homo sapiens) (UniProt Q03181); experiment: qHTS assay to identify small molecule agonists of the peroxisome proliferator-activated receptor delta (PPARd) signaling pathway (AID 743212; calls by dose curve)
Sequence of Peroxisome proliferator-activated receptor delta (Homo sapiens) (Q03181 whole entry, looked up): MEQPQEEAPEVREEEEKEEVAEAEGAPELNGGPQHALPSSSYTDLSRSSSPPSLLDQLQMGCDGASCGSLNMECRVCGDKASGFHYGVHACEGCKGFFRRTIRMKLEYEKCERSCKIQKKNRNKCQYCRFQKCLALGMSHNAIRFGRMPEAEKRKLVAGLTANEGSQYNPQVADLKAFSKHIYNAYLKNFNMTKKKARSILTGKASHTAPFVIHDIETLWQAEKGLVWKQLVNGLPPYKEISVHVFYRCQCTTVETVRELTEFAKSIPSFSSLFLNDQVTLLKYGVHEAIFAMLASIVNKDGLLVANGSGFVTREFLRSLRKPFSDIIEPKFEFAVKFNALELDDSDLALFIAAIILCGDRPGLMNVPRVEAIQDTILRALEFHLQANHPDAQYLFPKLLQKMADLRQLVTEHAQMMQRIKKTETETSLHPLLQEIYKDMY
Method in brief: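 HEK293H PPARd-bla cells; 5 h preincubation 37 C/5% CO2; compound (DMSO) 37 C; LiveBLAzer B/G FRET substrate 2 h RT; fluorescence intensity.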

[3] = qHTS assay to identify small molecule antagonists of the peroxisome proliferator-activated receptor delta (PPARd) signaling pathway - cell viability counter screen (AID 743213); further: nearly all actives have a fitted effect of over 50% in size
Method in brief: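 Viability counter-screen, qHTS format: PPARd-bla HEK293H, L165041 300 nM final, 17 h compound exposure at 37 C, CellTiter-Glo luminescence after 30 min RT.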

[4] = target: Peroxisome proliferator-activated receptor delta (Homo sapiens) (UniProt Q03181); experiment: qHTS assay to identify small molecule antagonists of the peroxisome proliferator-activated receptor delta (PPARd) signaling pathway (AID 743215; active means well fitted inhibition curve with a large enough effect in the signal ratio in the repeat runs, not every such curve was filed as active; the % refers to the signal ratio;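 further: cells stimulated with agonist L165041 at 300 nM final during compound exposure; series mostly up to about 62 µM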)
Method in brief: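 HEK293H UAS-bla, PPARd; agonist L165041 300 nM final with cpd in DMSO; 37 C 17 h; FRET substrate, RT 2 h; fluorescence intensity.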

[5] = target: Bile acid receptor (Homo sapiens) (UniProt Q96RI1); experiment: qHTS assay to identify small molecule antagonists of the farnesoid-X-receptor (FXR) signaling pathway (AID 743217; active means well fitted inhibition curve with a large enough effect in the signal ratio in the repeat runs, not every such curve was filed as active; the % refers to the signal ratio)
Sequence of Bile acid receptor (Homo sapiens) (Q96RI1 whole entry, looked up): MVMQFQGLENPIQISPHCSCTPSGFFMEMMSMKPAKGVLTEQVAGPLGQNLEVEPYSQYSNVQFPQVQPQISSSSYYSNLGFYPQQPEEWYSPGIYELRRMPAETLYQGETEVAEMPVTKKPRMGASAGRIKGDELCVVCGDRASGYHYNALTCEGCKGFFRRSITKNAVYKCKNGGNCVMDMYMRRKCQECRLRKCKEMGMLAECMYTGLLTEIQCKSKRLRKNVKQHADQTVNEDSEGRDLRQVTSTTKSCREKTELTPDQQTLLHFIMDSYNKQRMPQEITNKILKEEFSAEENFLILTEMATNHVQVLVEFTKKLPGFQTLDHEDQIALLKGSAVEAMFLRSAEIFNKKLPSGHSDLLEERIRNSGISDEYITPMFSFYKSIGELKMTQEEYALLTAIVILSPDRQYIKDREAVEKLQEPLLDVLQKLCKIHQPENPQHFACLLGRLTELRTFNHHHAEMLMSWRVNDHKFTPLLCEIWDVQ
Method in brief: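 GeneBLAzer FXR-UAS-bla HEK 293T, CDCA-stimulated (50 uM final). Compound treatment 16 h, 37 °C. Detection: beta-lactamase cleavage of B/G FRET substrate, fluorescence.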

[6] = qHTS assay to identify small molecule agonists of the farnesoid-X-receptor (FXR) signaling pathway - cell viability counter screen (AID 743218); further: nearly all actives have a fitted effect of over 45% in size; further: potency means the concentration at half of the fitted maximal effect
Method in brief: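 Parallel cytotoxicity test: compound-treated (16 h, 37 C) HEK 293T FXR-bla reporter cells were lysed with CellTiter-Glo and luminescence recorded.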

[7] = target: Bile acid receptor (Homo sapiens) (UniProt Q96RI1); experiment: qHTS assay to identify small molecule agonists of the farnesoid-X-receptor (FXR) signaling pathway (AID 743220; active means well fitted activation curve with a large enough effect in the signal ratio in the repeat runs, not every such curve was filed as active; the % refers to the signal ratio)
Method in brief: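 Beta-lactamase reporter under UAS control in GeneBLAzer FXR HEK 293T cells (5000/well) measured with LiveBLAzer FRET substrate after 2 h at room temperature. Compound exposure lasted 16 h at 37C.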

[8] = qHTS assay to identify small molecule antagonists of the farnesoid-X-receptor (FXR) signaling pathway - cell viability counter screen (AID 743221; active means well fitted cell-killing curve with a large enough effect in the repeat runs, not every such curve was filed as active; further: nearly all actives have a fitted effect of over 50% in size)
Method in brief: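 Quantitative HTS of the Tox21 10K library run in parallel with the beta-lactamase reporter read. HEK 293T cells carrying a UAS-driven bla reporter got compound and 50 uM CDCA (final) for 16 h; ATP-based luminescence followed.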

[9] = target: Vitamin D3 receptor (Homo sapiens) (UniProt P11473); experiment: qHTS assay to identify small molecule agonists of the vitamin D receptor (VDR) signaling pathway (AID 743222; calls by dose curve)
Sequence of Vitamin D3 receptor (Homo sapiens) (P11473 whole entry, looked up): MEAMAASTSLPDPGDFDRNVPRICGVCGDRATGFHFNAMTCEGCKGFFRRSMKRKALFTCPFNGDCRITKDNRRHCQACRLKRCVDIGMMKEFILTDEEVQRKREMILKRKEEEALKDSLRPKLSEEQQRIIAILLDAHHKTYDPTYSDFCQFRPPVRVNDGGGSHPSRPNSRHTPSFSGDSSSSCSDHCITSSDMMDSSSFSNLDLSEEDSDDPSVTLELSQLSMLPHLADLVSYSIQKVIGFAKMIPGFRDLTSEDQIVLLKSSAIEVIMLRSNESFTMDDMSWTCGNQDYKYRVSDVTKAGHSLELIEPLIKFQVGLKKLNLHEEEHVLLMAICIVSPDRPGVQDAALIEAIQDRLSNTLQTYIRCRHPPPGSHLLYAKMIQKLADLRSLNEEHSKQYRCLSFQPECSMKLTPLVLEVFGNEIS
Method in brief: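 In VDR-bla cells, compound-induced beta-lactamase expression is quantified by FRET substrate fluorescence. Treatment lasts 16 h at 37C; substrate develops 2 h at room temperature.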

[10] = qHTS assay to identify small molecule agonists of the vitamin D receptor (VDR) signaling pathway - cell viability counter screen (AID 743224); further: series mostly up to about 63 µM; nearly all actives have a fitted effect of over 50% in size
Method in brief: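 Plated VDR-bla cells (4 h, 37C) received compound, incubated 16 h, then LiveBLAzer substrate 2 h RT; CellTiter-Glo added afterwards, luminescence read at 30 min.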

[11] = qHTS assay to identify small molecule antagonists of the vitamin D receptor (VDR) signaling pathway - cell viability counter screen (AID 743225); further: nearly all actives have a fitted effect of over 50% in size
Method in brief: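 Cells (VDR-UAS-bla HEK 293T) are plated, rested 4 h at 37C, dosed with compound and 3 nM final 1-alpha,25-dihydroxy vitamin D3, and incubated 16 h. Viability is taken from CellTiter-Glo luminescence in the reporter wells.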

[12] = qHTS assay to identify small molecule agonists of the NFkB signaling pathway (AID 1159509; active means well fitted curve in the direction sought with a large enough effect in the signal ratio in the repeat runs, not every such curve was filed as active; the % refers to the signal ratio; further: series mostly up to about 61 µM)
Method in brief: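 ME-180 NFkB-bla, 2,000 cells/well, overnight plating; cpd pinned in DMSO, 5 h 37 C; B/G FRET substrate 1.5 h RT; ex 405, em 460/530 nm.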

[13] = qHTS assay to identify small molecule agonists of the NFkB signaling pathway - cell viability counter screen (AID 1159515; calls by dose curve; further: series mostly up to about 61 µM; nearly all actives have a fitted effect of over 55% in size)
Method in brief: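 Using the same wells as the NFkB reporter read, ME-180 NFkB-bla cells given compounds for 5 hr were assessed for viability via CellTiter-Glo, with luminescence taken after a 30 min room-temperature incubation.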

[14] = qHTS assay to identify small molecule agonists of the endoplasmic reticulum stress response signaling pathway (AID 1159516; active means well fitted activation curve with a large enough effect in the signal ratio in the repeat runs, not every such curve was filed as active; the % refers to the signal ratio)
Method in brief: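 An ESRE-bla HeLa cell assay: compounds were pin-transferred from DMSO onto overnight-plated cells and left 5 hr at 37 C. Substrate was then loaded for 2 hr at room temperature before reading fluorescence at 460 nm and 530 nm.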

[15] = qHTS assay to identify small molecule agonists of the endoplasmic reticulum stress response signaling pathway - cell viability counter screen (AID 1159517; calls by dose curve)
Method in brief: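 HeLa cells carrying an ESRE-driven beta-lactamase reporter receive compound for 5 hr at 37 C. Cell viability is then gauged with CellTiter-Glo by luminescence, 30 min at room temperature.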

[16] = qHTS assay to identify small molecule antagonists of the retinoid-related orphan receptor gamma (ROR-gamma) signaling pathway - cell viability counter screen (AID 1159520); further: nearly all actives have a fitted effect of over 50% in size
Method in brief: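 Cytotoxicity was read from cellular ATP (CellTiter-Glo luminescence) after 16 hr at 37 C with 1 uM doxycycline induction. The inducer was added 2 hr after compound transfer to Tet-on ROR gamma CHO cells.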

[17] = target: Nuclear receptor ROR-gamma (Homo sapiens) (UniProt P51449); experiment: qHTS assay to identify small molecule antagonists of the retinoid-related orphan receptor gamma (ROR-gamma) signaling pathway (AID 1159521)
Method in brief: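 RORγ antagonism is scored from reduced reporter luminescence in Tet-on CHO cells. Induction used 1 uM final doxycycline hyclate for 16 h at 37 C, following a 2 h compound exposure.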

[18] = qHTS assay to identify small molecule agonists of the AP-1 signaling pathway - cell viability counter screen (AID 1159525; calls by dose curve; further: nearly all actives have a fitted effect of over 55% in size)
Method in brief: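 Luminescent ATP readout (Cell Titer Glo, 30 min RT), normalised to DMSO and tetra n-octyl ammonium bromide controls. Cells were ME-180 AP-1-bla in 0.5% dialyzed FBS Opti-MEM, with a 5 h, 37 °C compound exposure.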

[19] = qHTS assay to identify small molecule agonists of the AP-1 signaling pathway (AID 1159526; calls by dose curve)
[20] = target: Vitamin D3 receptor (Homo sapiens) (UniProt P11473); experiment: qHTS assay to identify small molecule antagonists of the vitamin D receptor (VDR) signaling pathway (AID 743223; active means well fitted inhibition curve with a large enough effect in the signal ratio in the repeat runs, not every such curve was filed as active; the % refers to the signal ratio)
Method in brief: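 Fluorescence from LiveBLAzer B/G FRET substrate, read after 2 h at room temperature, reflects beta-lactamase reporter activity in VDR-bla cells treated 16 h at 37C with compounds and agonist 1alpha,25-dihydroxyvitamin D3 (3 nM final).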

Row | Structure (SMILES) | outcome [1] | outcome [2] | outcome [3] | outcome [4] | Potency [5] | Potency [6] | Potency [7] | outcome [8] | outcome [9] | Potency [10] | outcome [11] | outcome [12] | outcome [13] | outcome [14] | Potency [15] | outcome [16] | outcome [17] | outcome [18] | outcome [19] | outcome [20]
1 | CCCCOCCOC(=O)COc1nc(Cl)c(Cl)cc1Cl | inactive | inactive | inactive | inactive | inactive | inactive | inactive | inactive | inactive | inactive | inactive | inactive | inactive | inactive | inactive | inactive | inactive | inactive | inactive | –
2 | NC(CO)C(=O)NNCc1ccc(O)c(O)c1O (stereo unspecified) | inactive | inactive | inactive | inactive | inactive | inactive | inactive | inactive | inactive | inactive | inactive | inactive | inactive | inactive | inactive | inactive | inactive | inactive | inactive | inactive
3 | CN(C)CCOCCO | inactive | inactive | inactive | inactive | inactive | inactive | inactive | inactive | – | inactive | – | inactive | inactive | inactive | inactive | inactive | inactive | inactive | inactive | –
4 | C#CC(C)N(C)C(=O)Nc1ccc(Cl)cc1 (stereo unspecified) | inactive | inactive | inactive | inactive | inactive | 0.436 µM (active) | inactive | inactive | inactive | inactive | inactive | inactive | inactive | inactive | inactive | inactive | inactive | inactive | inactive | –
5 | CCOC(=O)/C=C/c1ccccc1 | inactive | inactive | inactive | inactive | – | inactive | – | inactive | inactive | inactive | – | inactive | inactive | inactive | inactive | inactive | inactive | inactive | inactive | inactive
6 | NCCS | inactive | inactive | inactive | inactive | inactive | inactive | – | inactive | inactive | inactive | inactive | inactive | inactive | inactive | inactive | inactive | inactive | inactive | inactive | inactive
7 | CNC(=O)[C@H]1O[C@@H](n2cnc3c(NCc4cc(Cl)ccc4OCc4cc(C)no4)ncnc32)[C@H](O)[C@@H]1N | inactive | inactive | inactive | inactive | inactive | inactive | inactive | inactive | inactive | inactive | inactive | inactive | inactive | inactive | inactive | inactive | inactive | inactive | inactive | inactive
